According to PubChem BioAssay (NCATS):
Records with an inconclusive call do not appear. Active and inactive are the calls of the source. Calls follow the shape of the dose curve; as a rule, active = well fitted inhibition curve with a large enough effect; inconclusive = small, poorly fitted or top-dose-only effect; inactive = no such curve, though single readings can be large or run the other way.

Test: qHTS to identify inhibitors of the type 1 interferon - major histocompatibility complex class I in skeletal muscle: primary screen against the NCATS Mechanism Interrogation Plate v5.0 (MIPE) Libary (AID 1347411); also: nearly all actives have a fitted effect of over 65% in size;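 as to activity change, negative = inhibition: plate controls were vehicle for no effect and reference inhibitor for full effect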
Conditions: iHSKM cells + IFN-b, HiBiT-tagged MHC-I luminescence, 24 h; series mostly up to 45.8 µM; activity change, negative = inhibition: at the top concentration
Excerpt: Assay Submitter (PI): Travis B. Kinder Ph.D. & James Inglese Ph.D.
Assay Development and Screening Technology Laboratory (ADST)
National Center for Advancing Translational Sciences (NCATS), Rockville, MD
National Institute of Health (NIH), Bethesda, Maryland
Idiopathic inflammatory myopathies, collectively referred to as myositis, are a group of rare autoimmune diseases characterized by skeletal muscle inflammation, weakness, and usually accompanied by systemic pathologies of the skin, lungs, or vasculature. Current immunosuppressive therapies and glucocorticoids are often not curative and are accompanied by harsh side effects, especially in children with juvenile myositis. We initiated a drug repurposing and development program to identify more targeted, less toxic therapeutics to treat myositis. Although its cause is not known, muscle from a subset of patients have an abundance of the inflammatory type 1 interferon (IFN) and a down-stream product major histocompatibility complex class I (MHC class I), which are both thought to contribute to damage and weakness. We conducted quantitative high throughput screening on 6,576 compounds (4,679 unique) through a series of cell-based assays to identify those that inhibit the IFN-stimulated expression of MHC class I in muscle precursor cells (myoblasts). The compound identification and evaluation strategy utilized a primary screen with reporter-tagged MHC class I in genome-engineered myoblasts, ATP content counter screen for viability, HLA-ABC immunofluorescence secondary screen, and HLA-B RT-qPCR tertiary screen.
The primary screen utilized CRISPR/Cas9 genome-engineering of immortalized human myoblasts, C25cl48, where a pro-luminescent reporter HiBit was fused to the C-terminus of endogenous MHC class I allele HLA-B*08:01 (HLA-B HiBit myoblasts). HiBit is an 11 amino acid fragment of NanoLuc luminescent reporter (Promega Corporation), and when complexed to the larger LgBit fragment, the reconstituted enzyme produces light in the presence of furimazine substrate (Schwinn et al., 2018). Briefly, HLA-B HiBit myoblasts were plated into 1536-well plates, treated with 4.0 ng/ml human IFN-beta and 2,480 compounds from the NCATS Mechanism Interrogation Plate v5.0 (MIPE5.0) in an 11-point, 1:3 titration with a high final concentration of 46 uM. After 24 hrs of treatment, cells were assayed by Nano-Glo HiBiT Lytic Detection System (Promega) and luminescence measured by a ViewLux 1430 Ultra HTS (Perkin Elmer).
Schwinn MK, Machleidt T, Zimmerman K, Eggers CT, Dixon AS, Hurst R, Hall MP, Encell LP, Binkowski BF, Wood K V. 2018. CRISPR-Mediated Tagging of Endogenous Proteins with a Luminescent Peptide. ACS Chem Biol 13:467-474. doi:10.1021/acschembio.7b00549
PROTOCOL TABLE (as described by Inglese et al., 2007)
SEQUENCE No. (e.g., 1, 2, 3, etc.); […] (e.g., Cells, Incubation, Reagent, etc.); VALUE; DESCRIPTION
1a; Cells; 5 uL; Use a Multidrop Combi (Thermo Scientific) to seed 300 cells/well into 24 Greiner 1536 well white/solid bottom, high base, TC plates in 5 ul/well of iHSKM growth medium (GM) without dexamethasone into columns 1+2. Add metal lids with gas-exchange holes
1b; Cells; 5 uL; Use a Multidrop Combi (Thermo Scientific) to seed 300 cells/well into 24 Greiner 1536 well white/solid bottom, high base, TC plates in 5 ul/well of iHSKM GM without dexamethasone + 4 ng/ml IFN-b into columns 3 - 48. Add metal lids with gas-exchange holes
2; Incubate; 1 hr; Incubate at 37 C, 5% CO2, 95% RH
3; Compounds; 23 nl; Use Pin Tool (Wako) to transfer DMSO control, ruxolitinib IFN-b inhibitor control [High Concentration = 80 uM final, 16-pt, 1:2 in duplicate], and library compounds in DMSO
4; Incubate; 24 hrs; Incubate at 37 C, 5% CO2, 95% RH
5; Dispense; 2.5 ul; Use BioRAPTR FRD (Beckman Coulter) to add HiBit lytic reagent
6; Incubate; 10 min; Incubate in the dark at ambient temperature for lysis
7; Detector; 5 sec; Measure luminescence with ViewLux 1430 Ultra HTS (Perkin Elmer). […]
Potency is read from the fitted curve at half-maximal effect.

| SMILES | Potency | activity change, negative = inhibition |
| --- | --- | --- |
| Cc1cc(C(=O)Nc2cc(Nc3ccc4c(/C=C/c5ccccn5)n[nH]c4c3)ccc2F)n(C)n1 | 29.4 µM (active) | – |
| CS(=O)(=O)c1ccc(Oc2cc(F)cc(C#N)c2)c2c1[C@H](O)C(F)(F)C2 | – | -7.56% (inactive) |
| CN1C(=O)c2sccc2N(C)c2nc(Nc3ccc(S(N)(=O)=O)cc3)ncc21 | 26.2 µM (active) | – |
| CCN(c1cc(-c2ccc(CN3CCOCC3)cc2)cc(C(=O)NCc2c(C)cc(C)[nH]c2=O)c1C)C1CCOCC1 | – | -69.9% (inactive) |
| Fc1ccc(-c2nc(-c3ccccc3F)[nH]c2-c2ccncc2)cc1 | – | -25% (inactive) |
| Cc1[nH]c(/C=C2\C(=O)Nc3ccc(F)cc32)c(C)c1C(=O)NCCN1CCCC1 | 10.2 µM (active) | – |
| O=C(NC[C@H](O)CN1CCc2ccccc2C1)c1ccnc(NC2CCC2)c1 | – | 14% (inactive) |
| CC(C)NC(=O)COc1cccc(-c2nc(Nc3ccc4[nH]ncc4c3)c3ccccc3n2)c1 | – | -28.2% (inactive) |
| O=C(Nc1ccnc(NC(=O)C2CC2)c1)c1c(Cl)cccc1Cl | – | -76.2% (inactive) |
| Cc1cnc(-c2ccccc2C(C)C)nc1NCc1ccc(-n2ccnn2)cc1 | – | -20.6% (inactive) |
| CCNC1(C(N)=O)CCN(c2ncnc3c2nc(-c2ccccc2Cl)n3-c2ccc(Cl)cc2)CC1 | – | -96.7% (inactive) |
| C[C@@H]1CN(CC(=O)N2CC(C)(C)c3ncc(Cc4ccc(F)cc4)cc32)[C@@H](CN2CCOC[C@H]2C)CN1 | – | 40.9% (inactive) |
| CN(C)N(C)C(=O)[C@@]1(Cc2ccccc2)CCCN(C(=O)[C@@H](Cc2c[nH]c3ccccc23)NC(=O)C(C)(C)N)C1 | – | 5.14% (inactive) |
| FC(F)(F)c1ccc(/C=C/c2nc(COc3ccc(CCCCn4ccnn4)cc3)co2)cc1 | – | -19.1% (inactive) |
| O=C(Nc1ccc2[nH]nc(-c3ccncc3)c2c1)[C@@H]1CCN(CC(=O)N2CCN(c3ccc(-c4ncccn4)cc3)CC2)C1 | – | -10.9% (inactive) |
| CC#C[C@@H](CC(=O)O)c1ccc(OCc2cccc(-c3ccc(C(F)(F)F)cc3)c2)cc1 | – | -18.3% (inactive) |
| COc1ccc(-n2c(SCCCN3C(=O)c4cccc5cccc(c45)C3=O)nnc2-c2ccncc2)cc1 | – | -26.7% (inactive) |
| O=C(c1c(F)ccc(NS(=O)(=O)N2CC[C@@H](F)C2)c1F)c1c[nH]c2ncc(-c3cnc(C4CC4)nc3)cc12 | – | -28% (inactive) |
| Cn1cc(-c2ccc3c(c2)CCN3C(=O)Cc2cccc(C(F)(F)F)c2)c2c(N)ncnc21 | – | -55.7% (inactive) |
| O=C(O)C1=CO[C@@H](O[C@@H]2O[C@H](CO)[C@@H](O)[C@H](O)[C@H]2O)[C@@H]2C(CO)=CC[C@H]12 | – | 1.95% (inactive) |

| SMILES | Potency | activity change, negative = inhibition |
| --- | --- | --- |
| O=C1NC(=O)C(c2cnc3ccccn23)=C1c1cn2c3c(cc(F)cc13)CN(C(=O)N1CCCCC1)CC2 | 18.6 µM (active) | – |
| FC(F)(F)c1ccc(CNc2ccc(Cc3c[nH]c4ncc(Cl)cc34)cn2)cn1 | – | -29.3% (inactive) |
| NC(=O)c1cnc(N[C@@H]2CCCC[C@@H]2N)nc1Nc1cccc(-n2nccn2)c1 | 13.1 µM (active) | – |
| CN1CC[C@@H](c2c(O)cc(O)c3c(=O)cc(-c4ccc(C(F)(F)F)cc4Cl)oc23)[C@@H]1CO | 13.1 µM (active) | – |
| COc1ccc(CNc2nc(N(CCO)CCO)nc3c2ncn3C(C)C)cc1 | 4.66 µM (active) | – |
| COc1cccc(-c2cc(F)ccc2C2Cc3nc(N)nc(C)c3C(=O)N2)n1 (stereo not given) | 0.0587 µM (active) | – |
| CC(C)NC(=O)N1CC[C@H](N=C2Nc3cc(F)ccc3N(CC(F)F)c3ccc(Cl)cc32)C1 | – | -19.9% [at 8.44 µM] (inactive) |
| CC(/C=C/C(=O)NO)=C\[C@@H](C)C(=O)c1ccc(N(C)C)cc1 | 2.08 µM (active) | – |
| C[C@@H](c1ccc2nccn2c1)n1nnc2ncc(-c3cnn(C)c3)nc21 | – | -29.5% (inactive) |
| CC[C@@H](C)Nc1cc(C(=O)NC2CC3CC[C@@H](C2)N3c2ccc(C(=O)C3CC3)cn2)c(C)cc1C(N)=O (stereo not given in full) | 0.117 µM (active) | – |
| CCn1c(N)c(C(=O)NC)c(=O)c2ccc(C#CC(C)(O)COC)nc21 (stereo not given) | – | -38.4% (inactive) |
| O=c1[nH]c([C@@H]2CCCN2)nc2c1oc1ccc(Cl)cc12 | – | 9.71% (inactive) |
| COc1ccc(-c2cnc3c(-c4cccc5ncccc45)cnn3c2)cc1 | – | -14.3% (inactive) |
| COc1ccccc1C(=O)Nc1cc2c(cc1N1CCCC1)n(C)c(=O)n2C | – | -16.2% (inactive) |
| Cn1cc(-c2ccc(F)c(C(F)(F)F)c2)nc1C1CCN(c2ncnc3[nH]ncc23)CC1 | – | -29.1% (inactive) |
| O=C(Cc1cccc(OC(F)(F)F)c1)Nc1ccc(CCCCc2nnc(NC(=O)Cc3ccccn3)s2)nn1 | – | -22.9% (inactive) |
| Cc1c(F)ccc(C(=O)Nc2cc([N+](=O)[O-])ccc2N2CCN(C)CC2)c1Cl | – | -4.76% (inactive) |
| COc1cc2c(cc1OCCCN1CCCC1)N=C(N)C21CCC1 | – | -19.1% (inactive) |
| CCC[C@H](N[C@H]1CCc2cc(F)cc(F)c2C1)C(=O)Nc1cn(C(C)(C)CNCC(C)(C)C)cn1 | – | -12.6% (inactive) |
| COC(=O)Nc1cc(Nc2cc(NC3CC3)c3ncc(C#N)n3n2)c(Cl)c(N2CCN(C)CC2)c1 | 4.66 µM (active) | – |
